Measurements from PubChem BioAssay AID651711 (Broad Institute, 2012).
In all, about 350,000 compounds went through this assay and about 180 (0.051%) were called active.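 How the source made its calls: active means mean replicate inhibition above about 25%, with every replicate also reaching it (limit read from the data, passing the limit was not always enough); inconclusive means only one of those two criteria met; inactive means neither criterion met.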 Only a selection was taken, and actives are over-represented in it overall.

Target: Protein disulfide-isomerase A6 (Homo sapiens) (UniProt Q15084)
Assay: inhibitors of ERp5-driven insulin aggregation, primary screen, biochemical, turbidity, absorbance 650 nm, single point (AID 651711)
Conditions: 90 min, at 9.99 µM, hits give high values

Chain of Protein disulfide-isomerase A6 (Homo sapiens) (Q15084 whole entry, looked up): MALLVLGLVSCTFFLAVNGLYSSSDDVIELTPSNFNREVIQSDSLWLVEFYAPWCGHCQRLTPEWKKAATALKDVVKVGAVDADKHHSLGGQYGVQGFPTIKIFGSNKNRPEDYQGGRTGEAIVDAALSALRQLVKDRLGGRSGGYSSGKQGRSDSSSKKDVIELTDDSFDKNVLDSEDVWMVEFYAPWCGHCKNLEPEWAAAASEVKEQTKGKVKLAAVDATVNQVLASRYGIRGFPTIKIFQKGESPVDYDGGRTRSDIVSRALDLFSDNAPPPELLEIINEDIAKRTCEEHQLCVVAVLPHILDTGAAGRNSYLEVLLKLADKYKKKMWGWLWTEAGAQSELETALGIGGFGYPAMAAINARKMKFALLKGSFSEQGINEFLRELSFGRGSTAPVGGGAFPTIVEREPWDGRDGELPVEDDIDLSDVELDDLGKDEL

SMILES	inhibition
COc1ccc2c3c([nH]c2c1)[C@H](CO)N(Cc1ccccc1Cl)CC31CN(C(=O)C2CC2)C1	32% (active)
COc1ccc2c3c(n(C)c2c1)[C@@H](CO)N(C(=O)c1ccc(F)cc1)CC31CN(C(=O)c2ccc(F)cc2)C1	1.03% (inactive)
C[C@H](CO)N1C[C@H](C)[C@H](CN(C)C)Oc2cc(C#Cc3ccccc3F)ccc2S1(=O)=O	11.3% (inactive)
CCS(=O)(=O)N1[C@H](CO)[C@@H](c2ccc(C#CC(C)C)cc2)[C@@H]1C#N	0.717% (inactive)
COc1ccc(NC(=O)N(C)C[C@@H]2OCc3ccccc3-c3c(n(C)c4ccccc34)C(=O)N([C@H](C)CO)C[C@H]2C)cc1	1.51% (inactive)
COc1ccc(NC(=O)Nc2cccc3c2O[C@@H](CN(C)C(=O)NC(C)C)[C@H](C)CN([C@H](C)CO)C3=O)cc1	1.64% (inactive)
C/C=C/c1ccc([C@H]2[C@@H](CO)N(C(=O)NCCC)[C@H]2CN(C)C(C)=O)cc1	5.18% (inactive)
O=C(NCC[C@H]1CC[C@@H](NC(=O)C2CCCC2)[C@@H](CO)O1)c1cc(Cl)cc(Cl)c1	-0.154% (inactive)
COC(=O)CNC(=O)c1ccccc1[N+](=O)[O-]	-6.79% (inactive)
C[C@@H]1CN([C@H](C)CO)C(=O)Cc2cc(NC(=O)Nc3cccc4ccccc34)ccc2O[C@@H]1CN(C)Cc1ccc(C(F)(F)F)cc1	60% (active)
COc1ccc(S(=O)(=O)N(C)C[C@H]2Oc3ccc(NC(=O)C4CC4)cc3CC(=O)N([C@@H](C)CO)C[C@@H]2C)cc1	2.88% (inactive)
Cc1ccc(S(=O)(=O)NCC[C@@H]2CC[C@H](NC(=O)CC3CC3)[C@H](CO)O2)cc1	-0.231% (inactive)
C[C@@H]1CN([C@@H](C)CO)C(=O)c2cc(NC(=O)Nc3ccccc3)ccc2O[C@H]1CN(C)C(=O)Nc1ccc(F)cc1	4.96% (inactive)
CCCN1C[C@@H](C)[C@@H](OC)CN(C)C(=O)c2ccc(NC(=O)CC(F)(F)F)cc2OC[C@H]1C	9.49% (inactive)
C[C@@H]1CN([C@@H](C)CO)C(=O)CCCn2cc(nn2)CO[C@@H]1CN(C)Cc1ccccc1C(=O)O	1.73% (inactive)
O=C(Nc1ccccc1)N1CC(=O)N2[C@@H](CO)[C@H](c3ccc(C#CC4CCCC4)cc3)[C@@H]2C1	1.6% (inactive)
CCCC#Cc1cnc2c(c1)C(=O)N([C@H](C)CO)C[C@@H](C)[C@@H](CN(C)C(=O)C1CCOCC1)O2	2.67% (inactive)
